Screening data: PubChem BioAssay, National Center for Advancing Translational Sciences (NCATS)
Hits are enriched below; roughly 17% of the tested compounds scored in any of these assays.
TGFb SMAD3 inh – TGF-b pathway inhibition; HepG2 CAGA-GFP TGF-b/SMAD3 reporter, GFP fluorescence, 18 h; TGF-beta stimulated, 500 pg/mL final; Potency, µM (top dose mostly 46.1 µM), without a hit: top-dose activity, negative = inhibition, hits mostly inhibitors; actives 1.2% (n = 410,000); AID 588855; also: % is scaled to controls: 0 for no effect and ±100 for the full control effect; nearly all actives have a fitted effect of over 65% in size
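HEPG2 CAGA-GFP reporter cells (1000/well, DMEM with 1% FBS) received compounds, then recombinant TGF-beta at 500 pg/mL final for 18 hours at 37 degrees C. Per-cell GFP summed per well was normalised to unstimulated and stimulated DMSO controls before curve fitting.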
ATXN2 expr inh – ATXN2 expression inhibition; HEK-293 ATXN2-luciferase reporter, luminescence, 24 h; Potency, µM (titrated, usually from 57 µM), without a hit: top-dose activity change, negative = inhibition, hits mostly inhibitors; actives 0.72% (n = 360,000); also: % is scaled to controls: 0 for no effect and ±100 for the full control effect; nearly all actives have a fitted effect of over 55% in size
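qHTS (up to 57 uM final) was run with 24 h compound exposure of reporter cells at 37 °C. Each well was multiplexed: SteadyGlo luminescence measured ATXN2-luciferase expression after a fluorogenic Gly-Phe-AFC viability readout (25 uM final).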
DT40 TDP1 CPT – DT40-hTDP1 cell growth loss with CPT | chicken DT40 Tdp1-/-;hTDP1 cells + 20 nM CPT, ATP luminescence, 48 h | actives 12% (n = 420,000) | Potency, µM (titrated, usually from 46.2 µM), for the others: at the highest dose activity change, negative = growth inhibition, hits mostly inhibitors; also: % is scaled to controls: 0 for no effect and ±100 for the full control effect; nearly all actives have a fitted effect of over 55% in size
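Chicken DT40 Tdp1-/- cells stably complemented with human TDP1 were seeded at 400 cells/well in medium containing 20 nM camptothecin, exposed to pin-transferred compounds, and grown at 37 °C for at least 48 hr. Viability was read as ATP luminescence.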
TDP1 cell noCPT – qHTS for Inhibitors of human tyrosyl-DNA phosphodiesterase 1 (TDP1): qHTS in cells in absence of CPT. DT40 Tdp1-/- hTDP1 cells, no CPT, ATP luminescence, 48 h. actives 15% (n = 420,000). AID 686978, 2013. Potency, µM (series often up to 46.2 µM), inactives show at the top dose activity change, negative = growth inhibition, usual class: inhibitors; also: % is scaled to controls: 0 for no effect and ±100 for the full control effect; nearly all actives have a fitted effect of over 55% in size
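DT40 Tdp1-/-;hTDP1 cells, no CPT (DMSO vehicle only), 400 cells/well; compounds pin-transferred; ≥48 hr, 37 °C; CellTiter-Glo 30 min RT dark, luminescence read.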
ATXN viability – cell viability loss in ATXN counter-screen | Potency, µM (titrated, usually from 56.7 µM), usual class: cytotoxic | AID 651635 | S2 cells (HEK-293 line with an ATXN2-luciferase reporter) viability, CellTiter-Fluor protease fluorescence, 24 h | actives 0.49% (n = 400,000); also: nearly all actives have a fitted effect of over 40% in size
HepG2 tox-1 – counter-screen for TGF-b inhibitors: cytotoxicity in HepG2 cells; HepG2 CAGA-GFP viability, ATP luminescence, 18 h; Potency, µM (series often up to 46.1 µM), without a hit: top-dose activity change, negative = cytotoxicity, usual class: cytotoxic; AID 588856; actives 0.76% (n = 410,000)
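CellTiter-Glo luminescence gave cytotoxicity after 18 hours at 37 degrees C. The cells were HepG2 CAGA-GFP in 1% FBS DMEM, stimulated with 500 pg/mL TGF-beta after compound addition. %Activity was normalised to no-cell wells (complete cell-killing) and DMSO (no toxicity), and curves were fitted and classified.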
TGFb confirm – TGF-b pathway inhibition, cherry-pick retest | shares compounds with TGFb SMAD3 inh | HepG2 CAGA-GFP TGF-b reporter, GFP fluorescence, 18 h; cells stimulated with TGF-beta, 500 pg/mL | Potency, µM (titrated, usually from 46.1 µM), for inactives: at the highest dose activity, negative = inhibition, usual class: inhibitors | actives 63% (n = 1,600) | AID 720534; also: % is scaled to controls: 0 for no effect and ±100 for the full control effect; nearly all actives have a fitted effect of over 65% in size
HepG2 tox-2 – toxic to HepG2 cells in TGF-b counterscreen. shares compounds with TGFb SMAD3 inh. HepG2 CAGA-GFP viability, ATP luminescence, 18 h; cells stimulated with TGF-beta, 500 pg/mL. Potency, µM (doses to about 46.1 µM), inactives show at the top dose activity, negative = cytotoxicity, actives largely listed as inhibitors. actives 27% (n = 1,600). AID 720535; also: % is scaled to controls: 0 for no effect and ±100 for the full control effect; nearly all actives have a fitted effect of over 70% in size
CCL64 TGFb inh – blocks TGF-b signaling in CCL64 reporter cells. shares compounds with TGFb SMAD3 inh. CCL64 CAGA-GFP reporter, TGF-b stimulated, GFP fluorescence, 18 h. Potency, µM (series often up to 46.1 µM), for the others: top-dose activity, negative = inhibition, usual class: inhibitors. actives 41% (n = 1,600); also: nearly all actives have a fitted effect of over 65% in size
TGFb COP inh – blocks TGF-b signaling in HepG2 COP reporter; AID 720537; Potency, µM (series often up to 46.1 µM), without a hit: top-dose activity, negative = inhibition, hits mostly inhibitors; shares compounds with TGFb SMAD3 inh; HepG2 COP-GFP TGF-b reporter, GFP fluorescence, 18 h; cells stimulated by added recombinant TGF-beta; actives 3% (n = 1,600); also: nearly all actives have a fitted effect of over 70% in size
* marks the source's active call; other numbers are inactive results; i = inactive; ? = inconclusive; nt = not tested or not shown; [ ] = remark or other dose. Calls follow the shape of the dose curve; as a rule, active = well fitted curve in the direction sought with a large enough effect; inconclusive = small, poorly fitted or top-dose-only effect, or another doubt; inactive = no such curve, though single readings can be large; an effect the other way counts as inactive or inconclusive. Potency is read from the fitted curve at half-maximal effect.

SMILES | TGFb SMAD3 inh | ATXN2 expr inh | DT40 TDP1 CPT | TDP1 cell noCPT | ATXN viability | HepG2 tox-1 | TGFb confirm | HepG2 tox-2 | CCL64 TGFb inh | TGFb COP inh
COc1ncc2nc(C)c(=O)n(Cc3cccs3)c2n1 | nt | nt | 13% | ? | nt | nt | nt | nt | nt | nt
Cc1ccc(N2C(=O)CC(N3CCN(c4ccc(F)cc4)CC3)C2=O)c(C)c1 (centres undefined) | -8% | 2% | -2% | -5% | i | -4% | nt | nt | nt | nt
Cc1onc(-c2ccccc2)c1C(=O)Nc1ncc([N+](=O)[O-])s1 | 8.9µM* | ? | 23µM* | 21µM* | ? | -35% | 15µM* | ? | 23µM* | 50%
COc1cc(C2C3=C(COC3=O)OC(C)(C)Oc3cc4c(cc32)OCO4)cc(OC)c1OC (centres undefined) | 2.8µM* | -1% | 1µM* | 0.73µM* | ? | -2% | ? | 0% | ? | -2%
Cc1cccc(N2CCN(S(=O)(=O)c3ccc4c(c3)NC(=O)CS4)CC2)c1C | ? | -23% | ? | ? | i | -4% | nt | nt | nt | nt
CCOc1cc(/C=C/C(=O)O)ccc1OCc1ccccc1 | 0% | -7% | -6% | 6% | i | 3% | nt | nt | nt | nt
CCOC(=O)c1c(O)cc(OC)cc1CCc1ccccc1 | -6% | 3% | -18% | -19% | i | -1% | nt | nt | nt | nt
CNC(=O)c1c(I)c(NC(C)=O)c(I)c(C(=O)O)c1I | nt | 11% | nt | nt | i | nt | nt | nt | nt | nt
O=[N+]([O-])c1c(NCCCO)cc(Sc2nc3ccccc3s2)c2nonc12 | 18µM* | ? | 1.3µM* | 0.79µM* | 25µM* | -34% | ? | 16µM* | 6.5µM* | 16µM*
